This is a sample that favours compounds with a hit; in the whole collection about 19% have one here.
DT40 TDP1 CPT: growth inhibition of DT40 Tdp1-/-;hTDP1 cells with camptothecin (screen for TDP1 inhibitors) | chicken DT40 Tdp1-/-;hTDP1 cells + 20 nM CPT, ATP luminescence, 48 h | Potency, µM (doses to about 46.2 µM), inactives show top-dose activity change, negative = growth inhibition, most hits filed as inhibitors | 420,000 compounds, 12% hits; further: potency means the concentration at half of the fitted maximal effect; nearly all actives have a fitted effect of over 55% in size
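Chicken DT40 Tdp1-/- cells complemented with human TDP1, 400 cells/well, exposed to compounds plus 20 nM camptothecin for at least 48 h at 37 C; viability read as ATP content by CellTiter-Glo luminescence.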
TDP1 cell noCPT: qHTS for Inhibitors of human tyrosyl-DNA phosphodiesterase 1 (TDP1): qHTS in cells in absence of CPT; DT40 Tdp1-/- hTDP1 cells, no CPT, ATP luminescence, 48 h; Potency, µM (doses to about 46.2 µM), for inactives: at the top dose activity change, negative = growth inhibition, usual class: inhibitors; 420,000 compounds, 15% hits; AID 686978, 2013; further: potency means the concentration at half of the fitted maximal effect; nearly all actives have a fitted effect of over 55% in size
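Stably hTDP1-transfected Tdp1-null chicken DT40 cells were treated with library compounds minus camptothecin and grown for at least 48 hr at 37 °C, after which cellular ATP was quantified by luminescence.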
HT1080 IDH1KD tx: HT-1080 IDH1 knockdown cell toxicity (counter line) | HT-1080 IDH1 knockdown viability, ATP luminescence, 48 h | Potency, µM (highest dose often 46.1 µM), inactives show top-dose activity, negative = toxicity, hits mostly cytotoxic | 360,000 compounds, 2% hits;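 further: potency means the concentration at half of the fitted maximal effect; 0% = DMSO wells and -100% = cell-free medium wells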
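CellTiter-Glo luminescence after 48 h compound exposure at 37 degrees C of IDH1-knockdown HT-1080 cells in 5% FBS RPMI. %Activity scaled between DMSO wells and cell-free media wells, with curves fitted and assigned curve classes.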
IL-1B inflam inh: inhibitors of inflammasome signaling (IL-1 beta secretion); activity change, % at 57.5 µM; AID 743279; THP-1 LPS/ATP IL-1B secretion, AlphaLISA, 16 h; active compounds read low; 360,000 compounds, 4.7% hits; in the data active means activity change below about -50%; inconclusive means mostly about -30% to -49%
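THP-1 cells pretreated 1 hr with compounds (up to 57.5 uM final), then stimulated with LPS (250 ng/mL final) plus ATP (1.25 mM final); secreted IL-1B measured by AlphaLISA after 16 hr, decreased signal indicating inhibition.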
HT1080NT lethal: kills 2HG-producing HT-1080-NT fibrosarcoma cells; AID 686970; Potency, µM (titrated, usually from 46.1 µM), for the others: top-dose activity, negative = less viability, usual class: cytotoxic; 360,000 compounds, 1.6% hits; HT-1080-NT fibrosarcoma viability, CellTiter-Glo ATP luminescence, 48 h;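 further: NT is the 2HG producing partner of a matched IDH1 knockdown line; potency means the concentration at half of the fitted maximal effect; 0% = DMSO-treated cells and -100% = media-only wells without cells; nearly all actives have a fitted effect of over 55% in size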
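Fibrosarcoma NT cells, 750 per well in 5% FBS RPMI, were exposed to compound for 48 hours. Viability: CellTiter-Glo luminescence.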
* = called active by the depositor; ? = inconclusive; / = no result shown; [ ] = remark or other dose. Unless noted, the call rests on the fitted dose curve; in most records, active means well fitted curve in the direction sought with a large enough effect; inconclusive means small, poorly fitted or top-dose-only effect, or another doubt; inactive means no such curve, though single readings can be large; an effect the other way counts as inactive or inconclusive. Unless noted, on the % scale 0 is the no-effect control and ±100 the full control effect.

SMILES	DT40 TDP1 CPT	TDP1 cell noCPT	HT1080 IDH1KD tx	IL-1B inflam inh	HT1080NT lethal
Brc1ccc(N/N=C(/N=Nc2nn[nH]n2)c2ccccc2)cc1	2.91µM*	2.59µM*	2.91µM*	105.7	?
C[C@H](c1ccccc1)N1C[C@H](COCc2ccccc2)Oc2cc(N3CC[C@@H](N(C)C)C3)ccc2S1(=O)=O	9.9%	-18.8%	7.5%	46.7	5.6%
Cc1ccn2c(NCc3ccccc3)c(-c3cccs3)nc2c1	16.4µM*	23.1µM*	-3.9%	0.0	-15.0%
Nc1ccc(C(=O)N/N=C\c2cc(N=Nc3cccc4ccccc34)ccc2O)cc1	5.17µM*	4.61µM*	11.6µM*	26.5	?
Cc1ccc(S(=O)(=O)c2cc3c(=O)n4cccc(C)c4nc3n(Cc3ccncc3)c2=N)cc1	?	6.8%	-14.4%	10.1	3.7%
CC1CCN(C(=O)c2cc3ccccc3cc2O)CC1	-15.2%	6.9%	3.9%	-7.1	4.6%
CC(=O)c1cccc(NC(=O)N2CCC(CN3CCCCC3)CC2)c1	19.9%	2.6%	/	/	/
COC(=O)Cn1c(C(=O)N2CCCC2)cc2c1C[C@H]1CN(C(=O)c3ccccc3)[C@@](Cc3ccc(OC)cc3)(C(=O)OC)[C@@H]21	?	?	6.3%	5.6	0.6%
CCOc1ccccc1NC(=O)c1c(NCc2ccc(C)o2)sc2c1CCC(C)C2 (stereo not drawn)	-11.1%	-16.4%	/	/	/
COc1ccc(C(=O)N/N=C/c2cn[nH]c2-c2ccc(OC)cc2OC)cc1	?	?	6.0%	-3.0	5.5%
O=C(Nc1ccc(N2CCOCC2)c(Cl)c1)c1ccc(Br)o1	?	11.2µM*	-8.4%	-74.0*	?
CCN(C[C@H]1N[C@@](C)(C(=O)OC)[C@H]2C(=O)N(C)C(=O)[C@@H]12)C(=O)COc1ccccc1	?	?	-5.5%	1.2	-0.4%
COc1cc(OC)c(Nc2cc(C)nc3ncnn23)cc1Cl	-25.9%	?	/	/	/
CCn1c(=O)cc(OCC(=O)N(C)C2CCCCC2)c2ccccc21	?	-2.4%	0.4%	-1.3	-1.2%
CCOc1ccccc1NC(=O)c1ccc(C(=O)Nc2ccccc2OCC)cc1	-11.3%	-12.4%	/	/	/
CCOC(=O)CC1Sc2ccccc2NC1=O (stereo not drawn)	-18.0%	-4.8%	-5.6%	28.4	-10.7%
Cc1ccc(N2CCN(S(=O)(=O)N3CCCCCC3)CC2)cc1Cl	-16.6%	-38.2%	7.7%	10.5	13.2%
CC(=O)N/C(=C\c1ccccc1)C(=O)Nc1ccccc1C	8.2%	-4.8%	7.7%	3.0	-0.4%
C[C@H](CO)N1C[C@H](C)[C@@H](CN(C)C(=O)Nc2ccc3c(c2)OCO3)Oc2ccc(NC(=O)Nc3ccc4c(c3)OCO4)cc2C1=O	-24.6%	0.3%	6.3%	-8.7	3.7%
CC(=O)Nc1ccc(NC(=O)c2cc(-c3cc(C)cc(C)c3O)n[nH]2)cc1	11.6µM*	16.4µM*	-10.6%	-4.7	-6.9%
COc1cc(CN2CCCC(n3cc(C(=O)N4CCCCC4)nn3)C2)cc2c1OCO2 (stereo not drawn)	-5.1%[9.04 µM]	-12.5%	/	/	/
CCn1cc(C(=O)NCCc2ccc(Cl)cc2)c(=O)c2cc(S(=O)(=O)N3CCOCC3)ccc21	7.0%	3.3%	/	/	/
Cc1ccccc1NC(=O)c1sc2nc3c(c(-c4ccco4)c2c1N)CCC3	?	?	15.7%	-69.5*	19.2%
O=C1CCCN1CCCNc1ncnc2c1[nH]c1ccc(Cl)cc12	?	?	?	?	-10.6%
O=C(CSc1oc(-c2ccccc2)nc1S(=O)(=O)c1ccc(Br)cc1)c1ccccc1	?	10.3µM*	/	/	/
SMILES	DT40 TDP1 CPT	TDP1 cell noCPT	HT1080 IDH1KD tx	IL-1B inflam inh	HT1080NT lethal
CN(C)c1ccc(-c2ccnc3c2CC(C)(C(=O)NCc2ccco2)O3)cc1 (stereo not drawn)	4.11µM*	6.51µM*	?	-4.7	?
CCOc1ccccc1C(=O)OCC(=O)Nc1cc(S(=O)(=O)N2CCOCC2)ccc1C	0.3%	-16.7%	1.7%	0.0	3.7%
CN(CCOc1ccccc1)C(=S)Nc1ccc(OC(F)F)cc1	-9.8%	-25.7%	-19.0%	-57.5*	-1.0%
Cc1cccc(NC(=O)Cn2nnc(C(=O)Nc3ccccc3Br)c2N)c1C	-14.6%	-14.1%	/	/	/
Cn1c(O)c(N=NC(=O)c2ccco2)c2ccccc21	-0.3%	14.6µM*	-13.3%	-23.5	-5.0%
O=C1C2C3C=CC(C3)C2C(=O)N1/N=C/c1cn(Cc2ccccc2)c2ccccc12 (stereo not drawn)	16.4µM*	?	-13.9%	12.9	-17.9%
Cc1ccc(-c2c(C(=O)NCc3ccccc3)oc(=O)c3ccccc23)cc1	?	?	1.7%	-19.2	1.5%
Cc1c(C=O)c2ccccn2c1C(=O)c1ccccc1	-24.6%	?	-9.2%	2.4	-12.9%
O=C(CCCOc1ccccc1)Nc1nc2ccccc2[nH]1	-2.6%	-25.8%	5.9%	-6.0	3.8%
FC(F)(F)c1cnc(-c2cc3c(c(OCC4CCCO4)c2)OCCN(Cc2cccn2-c2nccs2)C3)c(Cl)c1 (stereo not drawn)	14.7%[9.04 µM]	-6.9%	/	/	/
CCN1C(=O)C(CC(=O)Nc2ccc(OC)cc2)N(CCCN2CCN(c3ccc(F)cc3)CC2)C1=S (stereo not drawn)	23.1µM*	13µM*	18.4µM*	-13.3	?
CC(C)c1ccc(NC(=O)CCNS(=O)(=O)c2cc(Br)cnc2N)cc1	16.4µM*	?	?	-17.4	3.4%
CC1=CC(C)(C)N2C(=O)C(=Nc3ccc(O)cc3)c3cccc1c32	4.11µM*	3.26µM*	25.9µM*	-52.6*	16.4µM*
COC(=O)Cn1cnc2c(Cl)nc(F)nc21	13µM*	16.4µM*	-20.0%	-89.6*	-14.5%
COc1ccc(NC(=O)COC(=O)CCCc2c[nH]c3ccccc23)cc1OC	4.2%	-7.0%	7.7%	27.1	4.7%
CCCCn1c(N)c(N(CC(C)C)C(=O)C2CC(=O)N(c3ccc(CC)cc3)C2)c(=O)[nH]c1=O (stereo not drawn)	-0.5%	3.7%	5.2%	-9.9	5.0%
CC(=O)Oc1ccc(C(=O)Nc2ccc3c(c2)OCCO3)cc1	14.6µM*	13µM*	?	?	?
Cn1nnnc1SC1CC(=O)N(c2ccccc2)C1=O (stereo not drawn)	2.59µM*	3.26µM*	-10.7%	0.0	2.1%
